Screening data deposited in PubChem BioAssay by National Center for Advancing Translational Sciences (NCATS).
Rango complex inh: Rango-importin beta binding inhibition | Q14974 | Rango CFP/YFP FRET sensor + importin beta, 45 min | Potency, µM (titrated, usually from 92.2 µM), inactives show at the top dose inhibition of complex formation | 340,000 tested, 0.031% active; calls by dose curve;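 also: 0% = DMSO wells and 100% = buffer wells lacking importin beta; nearly all actives have a fitted effect of over 15% in size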
Target sequence (Q14974 whole entry, looked up): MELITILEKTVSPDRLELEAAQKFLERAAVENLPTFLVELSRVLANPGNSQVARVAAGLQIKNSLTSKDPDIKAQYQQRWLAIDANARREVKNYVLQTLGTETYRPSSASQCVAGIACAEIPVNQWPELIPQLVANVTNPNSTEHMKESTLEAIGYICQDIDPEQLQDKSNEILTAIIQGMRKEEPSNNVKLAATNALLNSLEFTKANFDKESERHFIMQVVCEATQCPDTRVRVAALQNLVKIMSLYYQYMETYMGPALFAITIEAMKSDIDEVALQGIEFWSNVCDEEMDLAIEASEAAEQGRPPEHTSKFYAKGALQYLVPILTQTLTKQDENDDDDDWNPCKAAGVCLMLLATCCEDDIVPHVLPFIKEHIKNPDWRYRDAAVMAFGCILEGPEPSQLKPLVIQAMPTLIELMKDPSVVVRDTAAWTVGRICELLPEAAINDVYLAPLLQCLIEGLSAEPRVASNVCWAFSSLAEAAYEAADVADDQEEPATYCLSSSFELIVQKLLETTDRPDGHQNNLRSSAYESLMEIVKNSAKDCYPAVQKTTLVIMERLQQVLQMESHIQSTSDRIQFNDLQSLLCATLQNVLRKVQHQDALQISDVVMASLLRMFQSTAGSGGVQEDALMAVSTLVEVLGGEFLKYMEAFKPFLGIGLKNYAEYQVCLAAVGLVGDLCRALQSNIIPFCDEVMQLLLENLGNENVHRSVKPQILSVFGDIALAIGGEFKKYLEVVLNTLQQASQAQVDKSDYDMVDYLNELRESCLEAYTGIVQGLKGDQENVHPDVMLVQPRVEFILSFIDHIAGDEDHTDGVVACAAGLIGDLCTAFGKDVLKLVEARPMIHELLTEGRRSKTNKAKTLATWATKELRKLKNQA
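Inhibition scored from the CFP 486 nm/YFP 530 nm FRET ratio 45 min after adding 0.125 microM importin beta to 50 nM Rango biosensor preincubated 5 min with compound (room temperature, PBS with DTT, Tween-20, BSA). No-importin wells as positive control.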
A549 tox: A549 cytotoxicity, counter-screen for Nrf2 inhibitors | A549 ARE-Fluc cells, CellTiter-Fluor viability, 18-24 h | Potency, µM (series often up to 46 µM), for inactives: at the highest dose activity change, negative = cytotoxicity, hits mostly inhibitors | 390,000 tested, 0.16% active | AID 504648; also: % is scaled to controls: 0 for no effect and ±100 for the full control effect
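A549 ARE-Fluc cells in 5% FBS OPTI-MEM, 5000 cells/well, rested 2 h then exposed to compounds in concentration-response for 18-24 h at 37 °C. Viability by CellTiter-Fluor fluorescence (Ex 405/Em 525) after 30 min; luciferase luminescence (BugLite, 15 min, RT) read afterwards.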
Nrf2 inh: inhibitors of Nrf2 signaling; 360,000 tested, 2.1% active; A549 ARE-Fluc reporter, luciferase luminescence, 18-24 h; Potency, µM (titrated, usually from 46 µM), without a hit: at the highest dose activity change, negative = inhibition, actives largely listed as inhibitors; also: % is scaled to controls: 0 for no effect and ±100 for the full control effect; nearly all actives have a fitted effect of over 60% in size
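A549 ARE_Fluc cells, 5000/well, 5% FBS OPTI-MEM; compounds in dose-response, 18-24 h at 37 °C/5% CO2; CellTiter-Fluor viability read (Ex 405/Em 525), then BugLite luciferase luminescence = Nrf2 activity.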
Rango release inh: prevents RanGTP from dissociating the Rango-importin beta complex; 340,000 tested, 0.071% active; AID 540253; Potency, µM (highest dose often 46.1 µM), without a hit: top-dose activity change, negative = inhibition; Biochemical FRET Rango-importin beta, RanGTP-induced dissociation; O95149+P62826; calls by dose curve; also: % of control where 0% means no effect; nearly all actives have a fitted effect of over 45% in size
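Compounds preincubate 5 min with complex of recombinant Rango and importin beta in PBS with 1 mM DTT. Ran (0.6 uM) loaded with 2 mM GTP plus 0.2 uM RCC1 starts dissociation; FRET is recorded 45 min later.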
Nrf2 activator: activators of Nrf2 (ARE) signaling. AREc32 ARE-luciferase reporter (MCF7-derived line), luminescence, 24 h. Potency, µM (doses to about 46.1 µM), for the others: at the top dose activation, hits mostly activators. 410,000 tested, 0.31% active; also: % of control where 0% means no effect; nearly all actives have a fitted effect of over 65% in size
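Steps: seed AREc32_Fluc cells (1000/well, 5% FBS OPTI-MEM); incubate overnight at 37 deg C; add 23 nL compound; incubate 24 hr; add Steady-Glo; hold 30 min RT; read luminescence.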
* marks the source's active call; other numbers are inactive results; ? = inconclusive; . = not tested or not shown. Sampled rows, rich in hits. Any-hit rate of the full collection: about 2.3%. Unless noted, calls follow the shape of the dose curve; as a rule, active = well fitted curve in the direction sought with a large enough effect; inconclusive = small, poorly fitted or top-dose-only effect, or another doubt; inactive = no such curve, though single readings can be large; an effect the other way counts as inactive or inconclusive. Potency is read from the fitted curve at half-maximal effect.

SMILES	Rango complex inh	A549 tox	Nrf2 inh	Rango release inh	Nrf2 activator
C=CCOC(=O)c1cn(CC)c2nc(C)ccc2c1=O	1%	1%	9%	5%	0%
COc1ccc(CN(C)C(=O)c2ccc(OCC(=O)Nc3cccc(C(F)(F)F)c3)c(OC)c2)c(OC)c1	-5%	-21%	16µM*	0%	4%
Cc1cc(-c2ccc(C(C)C)c(S(=O)(=O)N3CCOc4ccccc43)c2)on1	-1%	9%	21µM*	-12%	1%
Cc1ccc(C2CN(C)C3(C(=O)Nc4ccccc43)C23COc2ccccc2C3=O)cc1 (centres undefined)	-3%	1%	?	11%	3%
CC(=O)c1sc(Nc2ccccn2)nc1C	-2%	14%	?	?	11µM*
CCOC(=O)N1CCC(NC(=O)c2cc(-c3ccc(F)cc3)[nH]c2C)CC1	1%	-29%	23µM*	6%	4%
O=C(O)CCn1nnc(-c2cccs2)n1	1%	3%	-16%	6%	4%
Cc1cc(/C=C2/SC(=S)N(c3cccc(Cl)c3)C2=O)c(C)n1-c1cccnc1	?	-15%	?	?	4%
COc1cc(C(=O)NCCCN(C)C)ccc1OCC(=O)Nc1cccc(C(F)(F)F)c1	2%	1%	-4%	2%	2%
C=CCC[C@H](Cc1ccc(F)cc1)C(=O)OC[C@H](Cc1c[nH]c2ccccc12)NC(=O)[C@@H](CC=C)CC(=O)N(CCO)Cc1ccccc1	0%	?	?	13%	-3%
COc1cccc2c(=O)cc(C)n(CC(=O)Nc3ccc(C)c(C)c3)c12	-1%	-9%	?	6%	2%
CCOc1cc(-c2noc(N)c2C#N)cc(OCC)c1OCC	2%	-4%	-9%	-13%	?
Cc1ccc2oc(=O)c(/C=C(\O)C(C)(C)C)nc2c1	-1%	0%	-25%	3%	?
C/C(=N\NC(=O)c1ccc(Cl)c(Cl)c1)c1ccc(Br)s1	0%	-11%	7.3µM*	1%	0%
CC(=O)N(c1ccc(C)cc1)c1nc(C)cc(C)c1C#N	0%	2%	11%	3%	-1%
O=C(C1CCC(CNc2nc(=S)[nH]c3ccccc23)CC1)N1CCN(c2ccccn2)CC1 (centres undefined)	0%	?	16µM*	-7%	0%
O=C(NNC(=O)C12CC3CC(CC(C3)C1)C2)c1cnccn1	-1%	-5%	-7%	-18%	0%
C=C1CCN(C(Cc2ccccc2)C(=O)NCc2ccccc2)S(=O)(=O)c2ccccc21 (centres undefined)	.	1%	15%	.	.
O=C1C=CC(=O)N1Cc1ccccc1	-3%	?	16µM*	-9%	8%
COc1cccc(CNC(=O)C2CCN(Cc3cc4ccccc4n3Cc3ccc(C)cc3)CC2)c1	.	-20%	.	.	7%
CC(=O)c1cc2c(s1)c1cnn(Cc3ccccc3F)c(=O)c1n2C	.	9%	7%	.	.
Cc1nn(C)c(C)c1CN(C)C(=O)c1nn2c(c1Br)NC(c1cccs1)CC2C(F)(F)F (centres undefined)	-2%	1%	8.2µM*	-16%	4%
CCCCCn1c(=O)[nH]c2cc(C(=O)N3CCN(Cc4ccc5c(c4)OCO5)CC3)ccc2c1=O	-5%	?	0.82µM*	-12%	1%
Cc1nc2c(nc1C)C(=O)c1ccccc1C2=O	-2%	?	16µM*	2%	-3%
Cc1ccc(NC(=O)C2CCN(S(=O)(=O)c3cccs3)CC2)cc1C	1%	-22%	26µM*	-1%	3%
CCC(C)NC(=S)Nc1ccccc1 (centres undefined)	-2%	-10%	-17%	8%	0%
COc1ccc(-c2cc(C(F)(F)F)n3nc(C(=O)NCC45CC6CC(CC(C6)C4)C5)cc3n2)cc1	.	-10%	15µM*	.	-1%
CC(=O)c1ccc(N2CCN(c3ncnc4c3nc3n4CCCC3)CC2)cc1	.	-5%	23µM*	.	0%
